# Measurements as given in article PMC7862700, “An all-to-all approach to the identification of sequence-specific readers for epigenetic DNA modifications on cytosine”.
# Assays:
# Assay in all cases: DAPPL (digital affinity profiling via proximity ligation, sequencing); 10 mM Tris-HCl pH 7.5, 50 mM NaCl, 1 mM DTT, 4% glycerol, room temperature, 30 min; GST-TFs on glutathione beads, 16-mer random dsDNA library, 0.1% formaldehyde crosslink after washing; high values mean tight binding
# FLI1 = target: T1, FLI1 (Homo sapiens, UniProt Q01543 1-452); settings: protein: recombinant; tags: N-terminal GST; dsDNA, one strand shown
# T1 sequence: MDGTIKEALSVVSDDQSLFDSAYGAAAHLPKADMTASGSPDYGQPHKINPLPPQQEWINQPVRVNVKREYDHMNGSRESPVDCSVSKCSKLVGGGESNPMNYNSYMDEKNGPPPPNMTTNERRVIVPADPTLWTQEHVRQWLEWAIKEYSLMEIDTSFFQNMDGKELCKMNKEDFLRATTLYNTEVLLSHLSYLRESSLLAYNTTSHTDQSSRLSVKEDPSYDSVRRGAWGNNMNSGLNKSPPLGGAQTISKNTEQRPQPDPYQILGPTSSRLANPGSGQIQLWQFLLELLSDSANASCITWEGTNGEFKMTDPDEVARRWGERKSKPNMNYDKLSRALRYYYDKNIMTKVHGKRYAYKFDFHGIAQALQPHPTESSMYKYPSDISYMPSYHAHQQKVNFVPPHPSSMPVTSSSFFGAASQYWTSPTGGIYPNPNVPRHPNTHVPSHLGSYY
# Procedure, shortened: (§1)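 A tag-only sample was pooled with DNA-barcoded human transcription factors that had been expressed in yeast as GST fusions and captured on glutathione beads. The pools were incubated for 30 min at room temperature with 200 nmole of a random double-stranded 16-mer DNA library in Tris/NaCl/DTT/glycerol buffer, then washed, crosslinked with 0.1% formaldehyde, proximity-ligated (BsaI/T4 ligase, 1 h, 37 °C), PCR-amplified and sequenced on an Illumina NextSeq500. Binding signal is each hexamer's read frequency for a factor divided by its frequency for the tag-only sample.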
# ELK1 = target: T2, ELK1 (Homo sapiens, UniProt P19419 1-428); settings: protein: recombinant; tags: N-terminal GST; dsDNA, one strand shown
# T2 sequence: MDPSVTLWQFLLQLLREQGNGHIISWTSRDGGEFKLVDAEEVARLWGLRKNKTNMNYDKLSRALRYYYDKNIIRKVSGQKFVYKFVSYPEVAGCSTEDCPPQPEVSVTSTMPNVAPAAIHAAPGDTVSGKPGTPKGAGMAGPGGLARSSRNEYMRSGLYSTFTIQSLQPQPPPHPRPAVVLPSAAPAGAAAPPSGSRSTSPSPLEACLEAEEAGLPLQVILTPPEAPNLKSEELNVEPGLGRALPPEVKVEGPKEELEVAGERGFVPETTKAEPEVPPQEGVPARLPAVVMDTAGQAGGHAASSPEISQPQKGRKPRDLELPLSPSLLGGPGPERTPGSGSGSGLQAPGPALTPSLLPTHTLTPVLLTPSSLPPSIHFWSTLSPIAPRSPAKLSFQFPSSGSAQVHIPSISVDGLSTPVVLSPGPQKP
# Procedure, shortened: as §1
# GABPA = target: T3, GABPA (Homo sapiens, UniProt Q06546 1-454); settings: protein: recombinant; tags: N-terminal GST; dsDNA, one strand shown
# T3 sequence: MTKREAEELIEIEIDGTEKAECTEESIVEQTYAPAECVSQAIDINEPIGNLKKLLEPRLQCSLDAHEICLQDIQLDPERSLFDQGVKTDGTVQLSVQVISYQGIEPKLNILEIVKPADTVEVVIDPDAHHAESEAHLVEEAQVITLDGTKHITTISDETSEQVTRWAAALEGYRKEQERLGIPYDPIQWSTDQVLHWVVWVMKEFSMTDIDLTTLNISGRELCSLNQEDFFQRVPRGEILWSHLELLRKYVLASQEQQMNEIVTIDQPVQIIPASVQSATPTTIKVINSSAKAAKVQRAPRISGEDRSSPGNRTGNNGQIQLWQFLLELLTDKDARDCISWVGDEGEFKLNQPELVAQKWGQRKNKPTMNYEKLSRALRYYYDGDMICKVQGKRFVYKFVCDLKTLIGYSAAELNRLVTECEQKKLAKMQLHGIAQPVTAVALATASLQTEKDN
# Procedure, shortened: as §1
# ERG = target: T4, ERG (Homo sapiens, UniProt P11308 1-479); settings: protein: recombinant; tags: N-terminal GST; dsDNA, one strand shown
# T4 sequence: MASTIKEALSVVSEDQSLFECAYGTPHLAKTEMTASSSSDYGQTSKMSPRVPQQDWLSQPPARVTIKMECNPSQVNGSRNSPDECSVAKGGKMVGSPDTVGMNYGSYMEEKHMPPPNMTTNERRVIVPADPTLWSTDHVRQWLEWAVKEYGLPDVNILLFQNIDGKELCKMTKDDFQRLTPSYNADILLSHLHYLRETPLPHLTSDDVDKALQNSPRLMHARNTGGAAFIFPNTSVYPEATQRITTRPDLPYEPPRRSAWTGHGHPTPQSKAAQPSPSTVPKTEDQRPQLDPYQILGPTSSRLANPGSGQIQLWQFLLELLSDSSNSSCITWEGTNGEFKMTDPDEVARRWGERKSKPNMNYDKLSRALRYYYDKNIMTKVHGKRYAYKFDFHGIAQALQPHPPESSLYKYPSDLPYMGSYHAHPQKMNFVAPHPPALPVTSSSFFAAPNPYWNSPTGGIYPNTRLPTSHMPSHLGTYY
# Procedure, shortened: as §1
# ELF1 = ELF1 (Homo sapiens, UniProt P32519 1-619); settings: protein: recombinant; tags: N-terminal GST; dsDNA, one strand shown
# Procedure, shortened: as §1
# EHF = target: T5, EHF (Homo sapiens, UniProt Q9NZC4 1-300); settings: protein: recombinant; tags: N-terminal GST; dsDNA, one strand shown
# T5 sequence: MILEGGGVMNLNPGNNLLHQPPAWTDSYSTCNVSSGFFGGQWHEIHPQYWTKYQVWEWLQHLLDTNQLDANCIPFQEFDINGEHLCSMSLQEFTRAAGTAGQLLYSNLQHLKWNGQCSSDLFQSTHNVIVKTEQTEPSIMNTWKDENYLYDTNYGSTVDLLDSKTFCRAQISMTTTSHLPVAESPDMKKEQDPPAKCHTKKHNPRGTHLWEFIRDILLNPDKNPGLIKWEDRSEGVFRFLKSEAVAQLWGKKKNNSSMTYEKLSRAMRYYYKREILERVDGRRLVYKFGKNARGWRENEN
# Procedure, shortened: as §1
# SPI1 = SPI1 (Homo sapiens, UniProt P17947 1-270); settings: protein: recombinant; tags: N-terminal GST; dsDNA, one strand shown
# Procedure, shortened: as §1
# SPIB = SPIB (Homo sapiens, UniProt Q01892 1-262); settings: protein: recombinant; tags: N-terminal GST; dsDNA, one strand shown
# Procedure, shortened: as §1
# ELK3 = target: T6, ELK3 (Homo sapiens, UniProt P41970 1-407); settings: protein: recombinant; tags: N-terminal GST; dsDNA, one strand shown
# T6 sequence: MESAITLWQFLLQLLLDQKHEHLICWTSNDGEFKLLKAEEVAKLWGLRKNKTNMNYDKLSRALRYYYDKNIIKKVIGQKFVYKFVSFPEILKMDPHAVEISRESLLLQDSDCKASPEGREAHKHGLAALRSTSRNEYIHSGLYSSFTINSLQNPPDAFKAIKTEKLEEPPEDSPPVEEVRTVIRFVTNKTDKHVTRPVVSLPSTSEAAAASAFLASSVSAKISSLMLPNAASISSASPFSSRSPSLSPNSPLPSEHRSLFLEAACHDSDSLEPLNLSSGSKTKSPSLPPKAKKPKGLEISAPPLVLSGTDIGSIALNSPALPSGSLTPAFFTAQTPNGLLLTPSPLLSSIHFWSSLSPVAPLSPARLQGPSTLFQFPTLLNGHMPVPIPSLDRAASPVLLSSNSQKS
# Procedure, shortened: as §1
# FEV = target: T7, FEV (Homo sapiens, UniProt Q99581 1-238); settings: protein: recombinant; tags: N-terminal GST; dsDNA, one strand shown
# T7 sequence: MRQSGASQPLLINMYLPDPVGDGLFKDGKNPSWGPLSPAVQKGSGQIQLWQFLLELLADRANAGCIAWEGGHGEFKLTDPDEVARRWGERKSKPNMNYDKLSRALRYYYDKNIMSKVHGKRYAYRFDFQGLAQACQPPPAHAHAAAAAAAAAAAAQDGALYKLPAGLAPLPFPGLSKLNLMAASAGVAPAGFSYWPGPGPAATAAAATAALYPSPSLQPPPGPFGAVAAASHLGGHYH
# Procedure, shortened: as §1
# ETV5 = ETV5 (Homo sapiens, UniProt P41161 1-510); settings: protein: recombinant; tags: N-terminal GST; dsDNA, one strand shown
# Procedure, shortened: as §1
# HSF1 = HSF1 (Homo sapiens, UniProt Q00613 1-529); settings: protein: recombinant; tags: N-terminal GST; chain copies: 3; dsDNA, one strand shown
# Procedure, shortened: as §1
# SPIC = target: T8, SPIC (Homo sapiens, UniProt Q8N5J4 1-248); settings: protein: recombinant; tags: N-terminal GST; dsDNA, one strand shown
# T8 sequence: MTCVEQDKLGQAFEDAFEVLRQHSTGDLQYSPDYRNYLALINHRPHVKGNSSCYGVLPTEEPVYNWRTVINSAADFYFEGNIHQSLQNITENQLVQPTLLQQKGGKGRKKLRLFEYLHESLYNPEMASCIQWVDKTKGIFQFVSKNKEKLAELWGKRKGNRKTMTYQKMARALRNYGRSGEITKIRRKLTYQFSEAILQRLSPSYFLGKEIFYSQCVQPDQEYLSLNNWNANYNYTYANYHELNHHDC
# Procedure, shortened: as §1
# ELF4 = ELF4 (Homo sapiens, UniProt Q99607 1-663); settings: protein: recombinant; tags: N-terminal GST; dsDNA, one strand shown
# Procedure, shortened: as §1
# ELK4 = target: T9, ELK4 (Homo sapiens, UniProt P28324-2 1-405); settings: protein: recombinant; tags: N-terminal GST; dsDNA, one strand shown
# T9 sequence: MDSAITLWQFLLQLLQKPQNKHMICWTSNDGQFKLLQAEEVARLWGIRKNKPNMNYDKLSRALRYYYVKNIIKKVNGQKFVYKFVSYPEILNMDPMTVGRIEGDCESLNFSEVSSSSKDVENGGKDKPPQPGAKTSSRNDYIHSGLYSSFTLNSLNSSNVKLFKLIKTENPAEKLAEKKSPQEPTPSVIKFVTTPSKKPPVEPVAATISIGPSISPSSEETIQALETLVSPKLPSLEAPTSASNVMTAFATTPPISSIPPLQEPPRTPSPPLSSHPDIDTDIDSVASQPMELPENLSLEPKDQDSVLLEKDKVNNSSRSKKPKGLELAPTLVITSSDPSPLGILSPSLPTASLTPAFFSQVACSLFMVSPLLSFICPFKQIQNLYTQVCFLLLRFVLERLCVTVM
# Procedure, shortened: as §1
# ETV2 = target: T10, ETV2 (Homo sapiens, UniProt O00321 1-342); settings: protein: recombinant; tags: N-terminal GST; dsDNA, one strand shown
# T10 sequence: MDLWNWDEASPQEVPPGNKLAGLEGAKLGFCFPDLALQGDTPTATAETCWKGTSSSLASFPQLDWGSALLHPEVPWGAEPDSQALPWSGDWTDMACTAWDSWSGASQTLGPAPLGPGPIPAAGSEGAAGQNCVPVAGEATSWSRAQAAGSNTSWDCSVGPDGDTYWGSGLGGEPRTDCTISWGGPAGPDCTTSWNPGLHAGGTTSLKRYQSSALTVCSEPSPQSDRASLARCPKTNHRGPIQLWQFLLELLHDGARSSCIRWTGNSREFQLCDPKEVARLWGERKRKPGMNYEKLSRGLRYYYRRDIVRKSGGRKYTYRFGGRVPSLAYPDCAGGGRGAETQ
# Procedure, shortened: as §1
# ELF3 = target: T11, ELF3 (Homo sapiens, UniProt P78545 1-371); settings: protein: recombinant; tags: N-terminal GST; dsDNA, one strand shown
# T11 sequence: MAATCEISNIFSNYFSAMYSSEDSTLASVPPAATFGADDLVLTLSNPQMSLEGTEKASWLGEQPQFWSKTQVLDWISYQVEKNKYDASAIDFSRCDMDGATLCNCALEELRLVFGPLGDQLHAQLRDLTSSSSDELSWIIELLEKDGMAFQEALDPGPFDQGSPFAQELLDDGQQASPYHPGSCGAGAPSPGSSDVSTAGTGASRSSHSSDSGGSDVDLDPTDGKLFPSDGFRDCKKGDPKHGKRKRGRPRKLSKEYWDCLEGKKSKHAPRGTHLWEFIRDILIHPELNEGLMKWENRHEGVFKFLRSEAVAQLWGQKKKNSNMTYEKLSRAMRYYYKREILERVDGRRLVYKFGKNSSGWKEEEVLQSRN
# Procedure, shortened: as §1
# CRX = CRX (Homo sapiens, UniProt O43186 1-299); settings: protein: recombinant; tags: N-terminal GST; dsDNA, one strand shown
# Procedure, shortened: as §1
# ETV1 = ETV1 (Homo sapiens, UniProt P50549 1-477); settings: protein: recombinant; tags: N-terminal GST; dsDNA, one strand shown
# Procedure, shortened: as §1
# ETV5, sequence (P41161 whole entry): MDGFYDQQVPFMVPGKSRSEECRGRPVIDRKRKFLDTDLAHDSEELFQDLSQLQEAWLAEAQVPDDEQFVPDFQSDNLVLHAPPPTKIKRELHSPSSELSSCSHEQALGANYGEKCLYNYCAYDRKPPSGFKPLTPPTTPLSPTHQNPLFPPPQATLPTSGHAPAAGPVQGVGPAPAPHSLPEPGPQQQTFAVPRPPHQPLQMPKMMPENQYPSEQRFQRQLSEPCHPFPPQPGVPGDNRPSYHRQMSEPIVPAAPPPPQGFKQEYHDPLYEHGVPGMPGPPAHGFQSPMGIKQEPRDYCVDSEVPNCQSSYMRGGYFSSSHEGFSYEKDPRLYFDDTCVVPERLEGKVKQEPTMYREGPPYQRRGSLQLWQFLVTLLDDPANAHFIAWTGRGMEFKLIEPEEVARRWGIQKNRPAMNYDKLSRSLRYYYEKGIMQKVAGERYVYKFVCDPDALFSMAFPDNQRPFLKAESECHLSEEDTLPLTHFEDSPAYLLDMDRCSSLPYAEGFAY
# HSF1, sequence (Q00613 whole entry): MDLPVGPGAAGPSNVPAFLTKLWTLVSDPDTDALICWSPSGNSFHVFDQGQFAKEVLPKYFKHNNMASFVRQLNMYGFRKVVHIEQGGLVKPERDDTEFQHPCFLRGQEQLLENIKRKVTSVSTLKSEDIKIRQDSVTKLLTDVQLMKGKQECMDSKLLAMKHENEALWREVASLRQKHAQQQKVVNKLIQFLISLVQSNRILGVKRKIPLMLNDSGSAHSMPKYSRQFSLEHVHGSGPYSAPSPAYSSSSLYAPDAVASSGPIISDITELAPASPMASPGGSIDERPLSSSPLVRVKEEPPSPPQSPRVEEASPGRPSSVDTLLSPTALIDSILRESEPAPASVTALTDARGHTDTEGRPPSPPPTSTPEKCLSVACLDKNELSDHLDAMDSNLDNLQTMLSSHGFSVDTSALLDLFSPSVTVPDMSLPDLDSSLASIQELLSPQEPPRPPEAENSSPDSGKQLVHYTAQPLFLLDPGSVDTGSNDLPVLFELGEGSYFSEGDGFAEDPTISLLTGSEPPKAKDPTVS
# SPIB, sequence (Q01892 whole entry): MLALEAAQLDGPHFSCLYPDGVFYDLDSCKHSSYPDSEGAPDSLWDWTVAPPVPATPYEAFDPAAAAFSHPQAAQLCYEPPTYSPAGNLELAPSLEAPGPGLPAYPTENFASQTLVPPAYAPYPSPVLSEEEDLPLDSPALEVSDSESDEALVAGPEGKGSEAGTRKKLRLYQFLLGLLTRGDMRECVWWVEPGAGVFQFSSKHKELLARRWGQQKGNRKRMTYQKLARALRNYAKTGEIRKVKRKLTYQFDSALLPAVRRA
# ELF1, sequence (P32519 whole entry): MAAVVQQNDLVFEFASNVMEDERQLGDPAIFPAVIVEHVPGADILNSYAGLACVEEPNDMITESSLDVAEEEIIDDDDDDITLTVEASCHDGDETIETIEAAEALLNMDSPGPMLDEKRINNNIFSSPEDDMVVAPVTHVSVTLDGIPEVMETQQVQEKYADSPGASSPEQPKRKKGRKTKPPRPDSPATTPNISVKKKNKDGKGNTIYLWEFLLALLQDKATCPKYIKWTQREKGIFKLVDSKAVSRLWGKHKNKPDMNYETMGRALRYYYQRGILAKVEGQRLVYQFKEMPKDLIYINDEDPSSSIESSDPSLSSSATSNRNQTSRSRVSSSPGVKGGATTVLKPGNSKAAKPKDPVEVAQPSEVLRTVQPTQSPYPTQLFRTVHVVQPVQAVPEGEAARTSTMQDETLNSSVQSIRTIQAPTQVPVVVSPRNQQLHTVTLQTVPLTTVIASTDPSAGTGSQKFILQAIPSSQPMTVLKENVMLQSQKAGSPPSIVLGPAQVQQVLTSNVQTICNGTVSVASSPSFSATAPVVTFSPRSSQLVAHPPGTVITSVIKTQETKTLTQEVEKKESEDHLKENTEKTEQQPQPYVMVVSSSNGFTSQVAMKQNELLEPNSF
# ELF4, sequence (Q99607 whole entry): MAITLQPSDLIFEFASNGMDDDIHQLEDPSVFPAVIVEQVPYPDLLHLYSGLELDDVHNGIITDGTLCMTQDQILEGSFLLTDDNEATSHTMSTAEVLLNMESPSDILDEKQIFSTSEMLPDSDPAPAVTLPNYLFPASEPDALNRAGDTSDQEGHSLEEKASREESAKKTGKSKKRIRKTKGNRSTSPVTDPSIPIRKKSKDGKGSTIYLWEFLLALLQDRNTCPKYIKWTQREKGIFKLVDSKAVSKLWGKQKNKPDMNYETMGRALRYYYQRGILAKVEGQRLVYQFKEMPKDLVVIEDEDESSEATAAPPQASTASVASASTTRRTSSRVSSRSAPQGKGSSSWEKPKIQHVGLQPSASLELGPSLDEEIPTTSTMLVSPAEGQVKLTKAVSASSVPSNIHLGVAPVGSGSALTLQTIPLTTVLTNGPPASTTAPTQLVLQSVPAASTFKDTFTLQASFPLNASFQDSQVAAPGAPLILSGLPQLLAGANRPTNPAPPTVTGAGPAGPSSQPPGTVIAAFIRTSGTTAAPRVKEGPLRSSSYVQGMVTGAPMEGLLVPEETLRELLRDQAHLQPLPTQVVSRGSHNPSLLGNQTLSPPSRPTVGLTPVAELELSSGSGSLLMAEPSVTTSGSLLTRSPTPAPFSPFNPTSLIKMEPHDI
# ETV1, sequence (P50549 whole entry): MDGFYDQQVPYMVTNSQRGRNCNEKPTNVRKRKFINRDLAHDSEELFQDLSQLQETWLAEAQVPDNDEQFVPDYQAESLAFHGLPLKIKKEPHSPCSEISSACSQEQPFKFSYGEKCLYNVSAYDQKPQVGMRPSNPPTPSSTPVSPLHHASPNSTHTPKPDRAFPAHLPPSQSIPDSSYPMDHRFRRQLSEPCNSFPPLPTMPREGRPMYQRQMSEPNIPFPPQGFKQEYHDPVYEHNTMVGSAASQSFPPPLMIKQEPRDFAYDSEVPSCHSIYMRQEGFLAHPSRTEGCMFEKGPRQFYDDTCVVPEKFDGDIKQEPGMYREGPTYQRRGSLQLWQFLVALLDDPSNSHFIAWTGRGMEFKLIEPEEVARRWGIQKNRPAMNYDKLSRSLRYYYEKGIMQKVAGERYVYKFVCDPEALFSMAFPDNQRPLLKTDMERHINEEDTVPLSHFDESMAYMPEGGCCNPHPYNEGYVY
# CRX, sequence (O43186 whole entry): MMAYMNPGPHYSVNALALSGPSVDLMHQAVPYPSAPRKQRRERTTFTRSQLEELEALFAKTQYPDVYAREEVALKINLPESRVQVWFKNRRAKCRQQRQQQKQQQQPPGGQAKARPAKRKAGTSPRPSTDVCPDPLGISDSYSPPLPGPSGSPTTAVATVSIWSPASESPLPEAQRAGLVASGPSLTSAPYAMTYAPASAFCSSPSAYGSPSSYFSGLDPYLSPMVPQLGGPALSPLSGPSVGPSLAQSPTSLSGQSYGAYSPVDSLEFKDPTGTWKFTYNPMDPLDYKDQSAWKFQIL
sequence,measurement,setting,value
ATTGCT,binding signal,FLI1,"1.24 fold enrichment (6-mer frequency, TF over GST control)"
same,binding signal,ELK1,"1.19 fold enrichment (6-mer frequency, TF over GST control)"
same,binding signal,GABPA,"1.27 fold enrichment (6-mer frequency, TF over GST control)"
same,binding signal,ERG,"1.25 fold enrichment (6-mer frequency, TF over GST control)"
same,binding signal,ELF1,"1.24 fold enrichment (6-mer frequency, TF over GST control)"
same,binding signal,EHF,"1.31 fold enrichment (6-mer frequency, TF over GST control)"
same,binding signal,SPI1,"1.1 fold enrichment (6-mer frequency, TF over GST control)"
same,binding signal,SPIB,"1.3 fold enrichment (6-mer frequency, TF over GST control)"
same,binding signal,ELK3,"1.22 fold enrichment (6-mer frequency, TF over GST control)"
same,binding signal,FEV,"1.22 fold enrichment (6-mer frequency, TF over GST control)"
same,binding signal,ETV5,"1.16 fold enrichment (6-mer frequency, TF over GST control)"
same,binding signal,HSF1,"1.14 fold enrichment (6-mer frequency, TF over GST control)"
same,binding signal,SPIC,"1.32 fold enrichment (6-mer frequency, TF over GST control)"
same,binding signal,ELF4,"1.19 fold enrichment (6-mer frequency, TF over GST control)"
same,binding signal,ELK4,"1.16 fold enrichment (6-mer frequency, TF over GST control)"
same,binding signal,ETV2,"1.22 fold enrichment (6-mer frequency, TF over GST control)"
same,binding signal,ELF3,"1.28 fold enrichment (6-mer frequency, TF over GST control)"
same,binding signal,CRX,"1.17 fold enrichment (6-mer frequency, TF over GST control)"
same,binding signal,ETV1,"1.27 fold enrichment (6-mer frequency, TF over GST control)"
